In assay [1] the target is ATP-dependent 6-phosphofructokinase (Trypanosoma brucei brucei) (UniProt O15648). Briefly: qHTS Assay to Find Inhibitors of T. brucei phosphofructokinase: hit validation (AID 492961).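 Further: luminescence reports ADP formed as PFK phosphorylates fructose-6-phosphate with ATP; series mostly up to about 51 µM; on the % scale 0 is the no-effect control and ±100 the full control effect.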 The essentials: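 Compounds titrated; %activity normalized to 0x and 1x enzyme controls, curve-fitted. Readout: ADP-Glo luminescence after 45 min room-temperature reaction of 1.25 nM PFK, 0.1 mM ATP, 0.5 mM F6P, pH 8.0.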
ATP-dependent 6-phosphofructokinase (Trypanosoma brucei brucei), sequence (O15648 whole entry, looked up): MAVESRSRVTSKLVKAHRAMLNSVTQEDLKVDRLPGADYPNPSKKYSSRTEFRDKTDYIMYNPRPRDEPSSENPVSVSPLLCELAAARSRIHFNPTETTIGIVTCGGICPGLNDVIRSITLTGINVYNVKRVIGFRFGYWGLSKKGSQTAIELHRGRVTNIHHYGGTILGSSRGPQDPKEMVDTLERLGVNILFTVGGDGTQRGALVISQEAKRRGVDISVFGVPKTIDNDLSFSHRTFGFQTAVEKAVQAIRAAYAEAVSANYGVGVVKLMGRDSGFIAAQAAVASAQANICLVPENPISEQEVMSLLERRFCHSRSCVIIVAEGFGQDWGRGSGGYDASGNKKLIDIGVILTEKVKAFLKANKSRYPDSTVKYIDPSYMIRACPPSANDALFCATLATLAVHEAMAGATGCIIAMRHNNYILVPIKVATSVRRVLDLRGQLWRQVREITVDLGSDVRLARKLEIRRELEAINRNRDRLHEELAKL

Assay [2] has as its target Bile acid receptor (Homo sapiens) (UniProt Q96RI1). Briefly: qHTS assay for small molecule agonists of farnesoid X receptor signaling (AID 588527; calls by dose curve;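 further: series mostly up to about 77 µM; 0% = vehicle basal and 100% = reference agonist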). The conditions noted are these: HEK293T FXR-UAS-bla, beta-lactamase ratio, 16 h; active compounds read high. The essentials: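 FXR-UAS-bla HEK293T cells (10% dialyzed FBS) preincubated 5-7 h at 37 C, then compounds at up to 92 uM for 16 h at 37 C. CCF4 beta-lactamase read-out after 2 h RT. Normalized to chenodeoxycholic acid (100 uM) and DMSO; Hill fit gave EC50 and efficacy.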

For assay [3], the target named is Glucocorticoid receptor (Homo sapiens) (UniProt P04150). Briefly: GR-EFC Redistribution (AID 451; calls by dose curve; further: potency means the concentration at half of the fitted maximal effect). The conditions noted are these: CHO-K1 GR-EFC translocation, beta-gal luminescence, 2 h. The procedure, abridged: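 CHO-K1 cells expressing nuclear EA and GR-ED fragments of b-gal; compounds titrated up to 46 uM final, 2 h at 37 C. GR nuclear translocation read as complemented b-gal luminescence after 1 h RT detection.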
Glucocorticoid receptor (Homo sapiens), sequence (P04150 whole entry, looked up, the tested form may be a part): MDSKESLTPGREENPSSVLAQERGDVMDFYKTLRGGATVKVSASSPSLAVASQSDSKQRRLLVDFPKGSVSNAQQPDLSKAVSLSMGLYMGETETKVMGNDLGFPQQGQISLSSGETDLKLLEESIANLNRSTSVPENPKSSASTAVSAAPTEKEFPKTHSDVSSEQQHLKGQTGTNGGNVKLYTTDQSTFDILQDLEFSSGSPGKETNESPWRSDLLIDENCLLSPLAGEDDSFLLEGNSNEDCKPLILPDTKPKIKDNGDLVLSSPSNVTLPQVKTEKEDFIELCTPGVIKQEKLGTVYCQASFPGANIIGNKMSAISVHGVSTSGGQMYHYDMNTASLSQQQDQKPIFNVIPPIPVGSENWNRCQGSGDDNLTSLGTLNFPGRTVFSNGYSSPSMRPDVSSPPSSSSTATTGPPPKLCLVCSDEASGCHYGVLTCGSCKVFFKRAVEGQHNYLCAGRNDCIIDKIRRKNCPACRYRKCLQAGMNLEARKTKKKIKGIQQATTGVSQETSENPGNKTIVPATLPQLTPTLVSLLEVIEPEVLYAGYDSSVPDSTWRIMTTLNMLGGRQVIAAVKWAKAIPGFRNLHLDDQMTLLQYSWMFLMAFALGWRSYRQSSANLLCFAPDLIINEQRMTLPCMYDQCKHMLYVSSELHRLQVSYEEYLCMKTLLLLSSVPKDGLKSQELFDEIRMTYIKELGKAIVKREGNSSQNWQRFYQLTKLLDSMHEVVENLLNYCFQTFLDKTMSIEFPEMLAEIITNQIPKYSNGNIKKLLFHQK

Assay [4] addresses Mitogen-activated protein kinase 10 (Mus musculus) (UniProt Q61831). Description: JNK3 AlphaScreen Assay (AID 530; active means well fitted curve in either direction with a large enough effect, not every such curve was filed as active;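 further: kinase came from lysate of stimulated human HepG2 cells; signal reports phosphorylation of biotinylated GST-cJun 1-79 at Ser73 with 10 µM ATP; series mostly up to about 57 µM; on the % scale 0 is the no-effect control and ±100 the full control effect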). The essentials:
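Activity was read by AlphaScreen after JNK3-containing HepG2 lysate (cytokine pre-activated) phosphorylated biotinylated GST-cJun with 10 uM ATP at room temperature. Phospho-Ser73 cJun antibody with Protein-A acceptor beads provided detection.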
(In Alpha technology, singlet oxygen from a donor bead excites a nearby acceptor bead.)

Assay [5] deals with 3',5'-cyclic-AMP phosphodiesterase 4B (Homo sapiens) (UniProt Q07343). Description: qHTS Assay for Inhibitors of PDE-IV (AID 607; active means well fitted activation curve with a large enough effect in the main read-out, with a control signal flat, not every such curve was filed as active; further: % of control where 0% means no effect). The procedure, abridged: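 HEK293 ACTOne cells with CNG channel (1000/well), endogenous PDE4; membrane potential dye, compounds up to 22.9 uM final. Fluorescence Ex 535/Em 590; RO 20-1724 (100 uM final) as reference.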
3',5'-cyclic-AMP phosphodiesterase 4B (Homo sapiens), sequence (Q07343 whole entry, looked up): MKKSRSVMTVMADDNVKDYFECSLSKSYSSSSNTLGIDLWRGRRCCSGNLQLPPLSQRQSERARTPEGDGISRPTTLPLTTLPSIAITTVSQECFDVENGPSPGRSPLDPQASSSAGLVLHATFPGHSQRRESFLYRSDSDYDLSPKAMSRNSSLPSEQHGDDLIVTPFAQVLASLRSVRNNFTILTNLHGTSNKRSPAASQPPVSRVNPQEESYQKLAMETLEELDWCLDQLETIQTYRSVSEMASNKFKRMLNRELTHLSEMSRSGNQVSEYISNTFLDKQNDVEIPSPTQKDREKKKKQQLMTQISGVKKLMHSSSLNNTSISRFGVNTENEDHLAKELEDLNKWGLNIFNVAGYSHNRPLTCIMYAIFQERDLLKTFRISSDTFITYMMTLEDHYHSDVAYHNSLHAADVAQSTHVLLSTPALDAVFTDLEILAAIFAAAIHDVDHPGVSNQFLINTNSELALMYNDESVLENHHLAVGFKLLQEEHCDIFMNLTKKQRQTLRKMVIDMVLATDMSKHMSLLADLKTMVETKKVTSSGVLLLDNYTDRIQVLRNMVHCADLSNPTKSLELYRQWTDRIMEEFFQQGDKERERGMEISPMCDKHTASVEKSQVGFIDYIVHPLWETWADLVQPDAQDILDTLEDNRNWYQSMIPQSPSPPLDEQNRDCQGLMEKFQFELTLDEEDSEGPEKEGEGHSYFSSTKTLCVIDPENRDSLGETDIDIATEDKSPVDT
Background: In qHTS, concentration-response curves come from the screen itself.

Assay [6] is described as follows: Stat Signaling Pathway (AID 446; active means well fitted curve in either direction with a large enough effect, not every such curve was filed as active;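 further: ME-180 cervical cancer cells given 40 pM IL-6 alongside compound; SIE-controlled beta-lactamase reporter measured as 460/530 nm FRET emission ratio; on the % scale 0 is the no-effect control and ±100 the full control effect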). The essentials:
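Normalization used AC90 stimulation (300 pM IL-6) and AC90 inhibition (125 nM pan-JAK inhibitor at 40 pM IL-6). The underlying signal is SIE-driven beta-lactamase in ME-180 cells after 5 h IL-6 exposure with compound.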

In assay [7] the target is Glucocorticoid receptor (Homo sapiens) (UniProt P04150). Description: GR-GFP Redistribution (AID 450;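 active means compounds whose dose series gives a full or clear partial fitted curve of increased nuclear translocation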; further: potency means the concentration at half of the fitted maximal effect). The conditions noted are these: U2OS GR-GFP nuclear translocation, laser cytometry, 2 h.
Assay [8] has as its target ATPase family AAA domain-containing protein 5 (Homo sapiens) (UniProt Q96QE3). Briefly: HTS assay for small molecules that inhibit ELG1-dependent DNA repair in human embryonic kidney (HEK293T) cells expressing luciferase-tagged ELG1: Hit Confirmation (AID 624248). Further: potency means the concentration at half of the fitted maximal effect; nearly all actives have a fitted effect of over 55% in size. The conditions noted are these: HEK293T ELG1-luciferase levels, luminescence; cells co-treated with 5-fluorouridine. The essentials: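 HEK293T cells expressing luciferase-tagged ELG1 treated with 5-fluorouridine plus compound for 16 h at 37 C; luciferase activity then measured with ONE-Glo after 30 min at room temperature.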

Assay [9] has the same target. Description: qHTS screen for small molecules that inhibit ELG1-dependent DNA repair in human embryonic kidney (HEK293T) cells expressing luciferase-tagged ELG1: Hit Confirmation using MMS Stimulated ELG1 (AID 624249). Further: potency means the concentration at half of the fitted maximal effect; nearly all actives have a fitted effect of over 60% in size. The conditions noted are these: HEK293T luciferase-tagged ELG1 level. The procedure, abridged: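 Luminescence from luciferase-tagged ELG1 measured 16 h after pin-tool compound transfer into HEK293T cells stimulated with 10 µM MMS (final). Compounds lowering luciferase signal counted as inhibitors of ELG1 response.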

A short description of assay [10]: qHTS screen for small molecules that inhibit ELG1-dependent DNA repair: Hit Confirmation with MMS Viability (AID 624251).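 Further: potency means the concentration at half of the fitted maximal effect; viability read 16 h after compound addition; nearly all actives have a fitted effect of over 60% in size.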 The conditions noted are these: Cell viability with MMS. The essentials:
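CellTiter-Glo viability of ELG1-luc HEK293T cells after 16 h with compound plus 10 µM MMS.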

Assay [11] has as its target Cytochrome P450 2C9 (Homo sapiens) (UniProt P11712). Briefly: qHTS Assay for Inhibitors and Substrates of Cytochrome P450 2C9 (AID 883). Further: nearly all actives have a fitted effect of over 60% in size. Further: potency means the concentration at half of the fitted maximal effect. The procedure, abridged:
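Human CYP2C9 (10nM) with Luciferin-H at 100uM (its KM) in 25mM KPO4; compound preincubated 10 min at 37C, then NADPH regeneration for 60 min at 37C. Luciferin read by luminescence after detection reagent; normalized to 57uM sulphaphenazole as full inhibition.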

The target in assay [12] is Cytochrome P450 2C19 (Homo sapiens) (UniProt P33261). Description: qHTS Assay for Inhibitors and Substrates of Cytochrome P450 2C19 (AID 899). Further: nearly all actives have a fitted effect of over 60% in size. Further: potency means the concentration at half of the fitted maximal effect. The procedure, abridged: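 5 nM human CYP2C19 with 10uM Luciferin-H EGE (at KM) in 50mM KPO4, compound preincubated 10 min at 37C, then NADPH regeneration for 60 min at 37C. Luciferin read by luminescence after detection reagent; normalized to 57uM ketoconazole as full inhibition.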

The target in assay [13] is Androgen receptor (Homo sapiens) (UniProt P10275). Description: qHTS assay for small molecule agonists of androgen receptor signaling (AID 588515; active means well fitted curve in the direction sought with a large enough effect in the signal ratio, with a control signal flat; the % refers to the signal ratio; further: on the % scale 0 is the no-effect control and ±100 the full control effect). The conditions noted are these: AR-UAS-bla HEK293, beta-lactamase ratio, agonist 16 h; active compounds read high. The essentials: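 Stimulation of an AR-responsive β-lactamase reporter in GripTite HEK293 cells was measured after 16 h compound exposure at 37 °C, via CCF4 fluorescence after 2 h RT. EC50 from Hill fits, normalized to R1881 at 30 nM.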

For assay [14] the target is unchanged. Briefly: qHTS assay for small molecule antagonists of androgen receptor signaling (AID 588516; active means well fitted curve in the direction sought with a large enough effect in the signal ratio, with a control signal flat, not every such curve was filed as active; the % refers to the signal ratio; further: on the % scale 0 is the no-effect control and ±100 the full control effect). The procedure, abridged: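 Antagonist mode: inhibition of R1881-stimulated (10 nM final) bla reporter in GeneBLAzer AR HEK 293 cells, 16 h at 37C, compounds titrated. IC50 and efficacy from Hill-equation fits of 405/460–530 nm FRET ratios.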
The nature of assay [15]: qHTS screen for small molecules that inhibit ELG1-dependent DNA repair: Hit Confirmation with 5FU Viability (AID 624250).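 Further: potency means the concentration at half of the fitted maximal effect; viability measured 16 h after compound addition.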 The conditions noted are these: cell viability with 5-FU. The procedure, abridged: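 Using CellTiter-Glo, viability of ELG1-luciferase HEK293T cells was assessed 16 h after adding compounds with 5-fluorouridine at a final 10 µM.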
In assay [16] the target is Luciferin 4-monooxygenase (Photinus pyralis) (UniProt P08659). Description: qHTS screen for small molecules that inhibit ELG1-dependent DNA repair: Hit Confirmation in Biochemical Luciferin Assay (AID 624253). The procedure, abridged:
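Luminescence from purified firefly luciferase acting on its substrate reagent, with compounds pinned in before the enzyme, read by CCD imager; flags direct luciferase inhibitors.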

For assay [17], the target named is Cytochrome P450 2D6 (Homo sapiens) (UniProt P10635). Description: qHTS Assay for Inhibitors and Substrates of Cytochrome P450 2D6 (AID 891). The essentials:
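Luminescent read-out of luciferin formed by 5 nM human CYP2D6 demethylating 30 uM Luciferin-ME EGE (Km level) over 60 min at room temperature after NADPH regeneration addition. Data normalized to full inhibition by 1.43 uM quinidine.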

Assay [18] concerns the target Alpha-galactosidase (Coffea arabica) (UniProt Q42656). Description: Counterscreen for Glucocerebrosidase Inhibitors: qHTS Assay for Coffee Bean alpha-Galactosidase at pH 4.5 (AID 957).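 Further: series mostly up to about 77 µM; plate controls were enzyme alone for no effect and no enzyme for full effect.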 The essentials:
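Fluorogenic qHTS at pH 4.5 (citrate buffer with Tween-20): 2 nM enzyme, 80 uM 4-MU-alpha-galactoside substrate, compound titrated 0.7 nM to 77 uM, 20 min room temperature. Glycine/NaOH stop; 4-MU read Ex 365/Em 440; Hill-equation AC50 against no-enzyme and enzyme controls.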
A general note: A counterscreen serves to expose hits that act by an unwanted route or on another target.

Assay [19] shares this target. Description: Counterscreen for Glucocerebrosidase Inhibitors: qHTS Assay for Coffee Bean alpha-Galactosidase at pH 5.9 (AID 998).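 Further: plate controls were uninhibited enzyme for no effect and no-enzyme basal signal for full effect.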 The procedure, abridged:
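Enzyme 2 nM + cpd (0.7 nM–77 uM titration) + 4-MU-alpha-Gal 80 uM, pH 5.9 citrate/Tween-20, RT 20 min, NaOH/glycine stop pH 10, fluor 365/440. Normalized to no-enzyme and full-activity controls; Hill-fit AC50.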

Values without a mark were called inactive. Records with an inconclusive call do not appear. The list shows a part of the results. Calls of active or inactive are those of the source. Unless noted, the call rests on the fitted dose curve; in most records, active means well fitted curve in the direction sought with a large enough effect; inconclusive means small, poorly fitted or top-dose-only effect, or another doubt; inactive means no such curve, though single readings can be large; an effect the other way counts as inactive or inconclusive. Where only a bound is given, the exact number is not on record here.

Drawing on PubChem BioAssay (NCATS), this text covers Potency, activation and outcome for eleven compounds.

ATPase family AAA domain-containing protein 5 (Homo sapiens), sequence (Q96QE3 whole entry, looked up, the tested form may be a part): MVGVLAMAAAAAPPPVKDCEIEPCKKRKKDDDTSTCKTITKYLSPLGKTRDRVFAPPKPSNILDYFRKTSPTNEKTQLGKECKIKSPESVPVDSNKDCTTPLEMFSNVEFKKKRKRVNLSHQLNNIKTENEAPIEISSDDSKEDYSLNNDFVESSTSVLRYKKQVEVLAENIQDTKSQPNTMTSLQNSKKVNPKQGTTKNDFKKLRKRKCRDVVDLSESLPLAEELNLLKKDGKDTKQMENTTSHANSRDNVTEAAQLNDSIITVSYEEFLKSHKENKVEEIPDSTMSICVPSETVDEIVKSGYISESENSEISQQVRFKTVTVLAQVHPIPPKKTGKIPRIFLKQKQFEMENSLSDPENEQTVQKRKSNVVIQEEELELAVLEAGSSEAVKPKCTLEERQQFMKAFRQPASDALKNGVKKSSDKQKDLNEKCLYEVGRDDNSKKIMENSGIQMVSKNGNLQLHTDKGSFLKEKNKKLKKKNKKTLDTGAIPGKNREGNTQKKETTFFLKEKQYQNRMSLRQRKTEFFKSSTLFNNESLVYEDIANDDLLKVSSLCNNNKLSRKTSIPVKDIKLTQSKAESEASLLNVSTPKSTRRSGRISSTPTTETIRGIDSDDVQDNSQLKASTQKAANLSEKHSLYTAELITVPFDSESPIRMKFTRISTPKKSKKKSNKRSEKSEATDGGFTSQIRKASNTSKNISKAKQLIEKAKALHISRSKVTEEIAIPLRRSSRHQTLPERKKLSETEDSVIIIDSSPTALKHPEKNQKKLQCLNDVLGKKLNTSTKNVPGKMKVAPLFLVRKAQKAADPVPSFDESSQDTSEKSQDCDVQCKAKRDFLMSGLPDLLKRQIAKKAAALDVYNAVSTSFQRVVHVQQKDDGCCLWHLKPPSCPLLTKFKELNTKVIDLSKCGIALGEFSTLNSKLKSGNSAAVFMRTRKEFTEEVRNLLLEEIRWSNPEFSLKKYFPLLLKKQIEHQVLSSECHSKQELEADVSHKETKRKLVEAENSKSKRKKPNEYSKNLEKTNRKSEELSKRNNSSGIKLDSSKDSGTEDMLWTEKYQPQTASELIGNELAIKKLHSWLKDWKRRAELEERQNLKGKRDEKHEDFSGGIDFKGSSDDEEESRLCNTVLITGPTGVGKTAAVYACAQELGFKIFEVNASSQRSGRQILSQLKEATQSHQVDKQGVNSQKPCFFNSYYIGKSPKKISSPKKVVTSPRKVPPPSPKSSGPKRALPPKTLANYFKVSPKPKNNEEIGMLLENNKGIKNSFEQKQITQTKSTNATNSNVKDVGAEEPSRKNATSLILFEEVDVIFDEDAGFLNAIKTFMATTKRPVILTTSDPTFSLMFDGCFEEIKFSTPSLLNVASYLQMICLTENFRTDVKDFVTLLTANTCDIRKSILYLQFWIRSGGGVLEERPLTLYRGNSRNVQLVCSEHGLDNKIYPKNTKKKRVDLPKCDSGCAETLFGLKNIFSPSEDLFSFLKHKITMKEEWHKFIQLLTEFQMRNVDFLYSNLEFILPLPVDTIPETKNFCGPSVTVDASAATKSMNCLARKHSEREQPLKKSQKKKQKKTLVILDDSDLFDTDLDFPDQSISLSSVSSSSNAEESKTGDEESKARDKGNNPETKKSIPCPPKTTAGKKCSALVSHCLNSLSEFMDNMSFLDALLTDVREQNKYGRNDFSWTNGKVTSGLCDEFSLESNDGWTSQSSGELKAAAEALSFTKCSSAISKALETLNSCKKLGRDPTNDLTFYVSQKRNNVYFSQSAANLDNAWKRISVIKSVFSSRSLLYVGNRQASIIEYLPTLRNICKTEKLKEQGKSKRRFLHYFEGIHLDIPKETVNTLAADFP
Bile acid receptor (Homo sapiens), sequence (Q96RI1 whole entry, looked up): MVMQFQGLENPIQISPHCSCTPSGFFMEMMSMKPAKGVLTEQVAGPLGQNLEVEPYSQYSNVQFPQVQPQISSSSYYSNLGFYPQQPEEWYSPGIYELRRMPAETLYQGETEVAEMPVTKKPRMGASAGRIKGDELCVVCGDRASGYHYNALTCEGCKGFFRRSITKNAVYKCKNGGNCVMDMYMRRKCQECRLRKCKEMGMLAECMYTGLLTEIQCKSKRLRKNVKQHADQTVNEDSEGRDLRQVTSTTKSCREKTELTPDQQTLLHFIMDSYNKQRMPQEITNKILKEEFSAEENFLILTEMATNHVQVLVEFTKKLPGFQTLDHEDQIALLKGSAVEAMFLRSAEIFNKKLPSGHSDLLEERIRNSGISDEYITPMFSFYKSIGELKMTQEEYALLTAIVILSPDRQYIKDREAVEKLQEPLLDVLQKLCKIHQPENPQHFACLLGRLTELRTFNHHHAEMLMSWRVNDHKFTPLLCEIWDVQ
Alpha-galactosidase (Coffea arabica), sequence (Q42656 whole entry, looked up): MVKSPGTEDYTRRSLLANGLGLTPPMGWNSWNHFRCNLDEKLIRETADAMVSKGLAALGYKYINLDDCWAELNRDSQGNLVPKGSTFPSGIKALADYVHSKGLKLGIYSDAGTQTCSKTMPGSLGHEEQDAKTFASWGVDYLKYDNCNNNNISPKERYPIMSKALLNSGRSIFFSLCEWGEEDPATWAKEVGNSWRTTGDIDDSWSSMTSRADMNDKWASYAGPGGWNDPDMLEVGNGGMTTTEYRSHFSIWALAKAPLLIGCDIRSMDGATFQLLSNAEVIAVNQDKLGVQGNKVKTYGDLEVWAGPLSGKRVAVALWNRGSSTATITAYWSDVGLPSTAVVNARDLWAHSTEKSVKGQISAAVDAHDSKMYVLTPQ

For the compound `COc1cc2c(cc1OC)[C@@]13CCN4CC5=CCOC6CC(=O)N2C1[C@H]6[C@@H]5C[C@@H]43` (stereo partly specified), the Potency entry in [1] is “inactive”.

Take `CNC(=O)Oc1cccc2c1OC(C)(C)O2`: the activation in [2] was -0.605%.

As to `O=c1ccc2cc(O[C@H]3O[C@@H](CO)[C@@H](O)[C@@H](O)[C@@H]3O)c(O)cc2o1`, the Potency in assay [3] is more than 20.6 µM. Also, the result in [4] was inactive. Further, in [5], the Potency result is “inactive”.

For `CC([C@H](O)c1ccccc1)N(C)C` (stereo partly specified), the Potency entry in assay [1] is “inactive”.

Take `C[C@@]12CC[C@H]3[C@@H](CC[C@]4(O)C[C@H](O)CC[C@@]34C=O)[C@]1(O)CC[C@@H]2C1=CC(=O)OC1`: the call in assay [6] and in assay [4] was inactive. Further, the Potency in [7] is more than 20.6 µM; in [3], more than 20.6 µM; in [8], 1.07 µM (active); in [9], 0.756 µM (active); in assay [10], 1.07 µM (active).

In the case of `C[N+]1=Cc2cc3c(cc2CC1)OCO3`, the Potency in assay [3] is more than 46 µM. Moreover, in assay [4], the call was inactive. The Potency result in assay [5], in assay [11] and in [12] was “inactive” throughout.

Turning to `CC(C)OC(=O)Nc1cccc(Cl)c1`, in assay [2], the activation is 2.06%.

For `O=C(O)COc1cc(Cl)c(Cl)cc1Cl`, the activation in [13] is -1.88%. Further, the Potency result in assay [14] is “inactive”.

For the compound `COC1CC(OC2CC[C@@]3(C=O)C4CC[C@]5(C)C(C6=CC(=O)OC6)CC[C@@]5(O)C4CC[C@]3(O)C2)OC(C)C1O` (stereo partly specified), the Potency in assay [8] is 0.706 µM (active); in [9] it was 0.315 µM (active); in assay [15], 0.706 µM (active); in [10], 0.397 µM (active). For the same compound, the compound was classed as inactive in [16].

`CNC(=O)Oc1ccc2c(c1)[C@@]1(C)CCN(C)[C@@H]1N2C`: the Potency in assay [17] was 0.631 µM (active). The outcome in assay [18] and in assay [19] was inactive.

Turning to `COc1cc(CNC(=O)CCCC/C=C\C(C)C)ccc1O`, the values for the Potency in [11] and in [12] were 3.98 µM (active) and 10 µM (active), respectively.
